Experimental findings from PMC5540273 (PLoS ONE, 2017) are described below.

Structures are written as SMILES.

Among the test systems are MST1R; MST4; MTOR; MUSK; MYLK2; MYLK4; MYLK; MYO3A; MYO3B; NDR2; NEK10; NEK11; NEK1; NEK2; NEK3.
What all share (details): concentration: 1 μM, replicates: in singlicate; n = 1
For the next experiment, the system named is T1, MRCKB.
T1 construct: gene CDC42BPB

Another experiment concerns T2, MST1.
T2 construct: gene STK4

The subject of another experiment is T3, MST2.
T3 construct: gene STK3

Another experiment relates to T4, MST3.
T4 construct: gene STK24

For a further experiment, the system named is T5, NDR1.
T5 construct: gene STK38
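Also: KINOMEscan kinase panel screen.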

As to `COC(=O)c1c(-c2ccccc2)c2cc(Br)ccc2c(=O)n1Cc1ccc(NC(=O)CCC(=O)O)cc1`, the “%Inh” value in the experiment on MRCKB is 0%; in the experiment on MST1R, 43%; with MST1, 12%; with MST2, 27%; in the experiment on MST3, 7%; with MST4, 0%. For the same compound, the “%Inh” value in the experiment with MTOR was determined as 32%; in the experiment on MUSK, 0%; in the experiment on MYLK2 it was 0%; in the experiment with MYLK4, 1%; with MYLK, 29%; in the experiment with MYO3A, 100%. For the same compound, the “%Inh” value in the experiment on MYO3B, in the experiment with NDR1, in the experiment on NDR2, in the experiment on NEK10, in the experiment on NEK11 and in the experiment with NEK1 was 0% in each case. For the same compound, the “%Inh” value in the experiment with NEK2 is given as 0%; in the experiment on NEK3, 13%.

As to `CCC(=O)c1c(-c2ccccc2)c2cc(Cl)ccc2c(=O)n1Cc1cc(S(C)(=O)=O)n(CCC(C)(C)O)n1`, the “%Inh” value with MRCKB was 0%; with MST1R, 36%; in the experiment on MST1, 21%; in the experiment with MST2, 10%; in the experiment on MST3, 0%; in the experiment on MST4, 0%. Also, the “%Inh” value worked out at 0% with MTOR; 17% in the experiment with MUSK; 5% in the experiment on MYLK2; 2% in the experiment on MYLK4; 5% in the experiment on MYLK; 0% with MYO3A. Moreover, the “%Inh” value turned out to be 0% with MYO3B; 2% in the experiment with NDR1; 1% in the experiment with NDR2; 0% in the experiment with NEK10; 0% with NEK11; 0% in the experiment with NEK1. Besides, the “%Inh” value in the experiment on NEK2 came to 4%; with NEK3, 0%.

With `Cc1c(Cn2c(C)nn3c(=O)cc(N4CCO[C@H](C)C4)nc23)cccc1C(F)(F)F` [GSK2373690], the “%Inh” value is 0% in the experiment on MRCKB; 41% in the experiment with MST1R; 2% in the experiment with MST1; 7% in the experiment on MST2; 0% in the experiment with MST3; 0% in the experiment with MST4. In addition, the “%Inh” value turned out to be 57% in the experiment with MTOR; 28% in the experiment with MUSK; 2% in the experiment with MYLK2; 99.8% with MYLK4; 12% with MYLK; 0% with MYO3A. In addition, the “%Inh” value with MYO3B amounted to 0%; in the experiment with NDR1 it was 6%; in the experiment on NDR2 it was 0%; in the experiment with NEK10, 6%; in the experiment on NEK11 it was 0%; in the experiment with NEK1, 0%. In addition, the “%Inh” value in the experiment on NEK2 is on record as 24%; in the experiment with NEK3 it was 2%.

As to `CCn1c(-c2nonc2N)nc2ccccc21` [SB-693162/GW549034], the “%Inh” value with MRCKB amounted to 0%; in the experiment with MST1R it was 0%; with MST1 it was 0%; in the experiment with MST2, 34%; in the experiment with MST3 it was 11%; in the experiment on MST4, 0%. The “%Inh” value with MTOR was found to be 0%; with MUSK, 42%; in the experiment with MYLK2 it was 0%; with MYLK4, 0%; in the experiment on MYLK, 48%; in the experiment with MYO3A it was 0%. Besides, the “%Inh” value with MYO3B is on record as 18%; in the experiment on NDR1 it was 37%; in the experiment with NDR2, 23%; with NEK10, 12%; in the experiment on NEK11, 25%; in the experiment on NEK1, 0%. Further, the “%Inh” value in the experiment with NEK2 and with NEK3 was 0% each time.

In the case of `CCn1c(-c2ccoc2)nc2cnccc21` [SB-733887], the “%Inh” value with MRCKB, in the experiment with MST1R, in the experiment with MST1, with MST2, in the experiment with MST3 and in the experiment with MST4 was 0% in each case. Further, the “%Inh” value with MTOR was 29%; in the experiment with MUSK, 2%; in the experiment with MYLK2 it was 18%; in the experiment on MYLK4, 0%; in the experiment on MYLK it was 11%; in the experiment with MYO3A, 6%. Moreover, the “%Inh” value is 0% in the experiment on MYO3B; 0% with NDR1; 0% in the experiment on NDR2; 19% in the experiment with NEK10; 12% in the experiment with NEK11; 2% in the experiment on NEK1. Besides, the “%Inh” value worked out at 0% in the experiment with NEK2 and 16% in the experiment with NEK3.

Take `Nc1n[nH]c2nnc(-c3ccccc3)c(-c3ccccc3)c12` [GW554060]: the “%Inh” value in the experiment with MRCKB worked out at 0%; with MST1R it was 40%; in the experiment on MST1, 0%; in the experiment with MST2, 0%; in the experiment with MST3, 0%; in the experiment with MST4, 0%. Moreover, the “%Inh” value in the experiment with MTOR was determined as 12%; with MUSK, 20%; in the experiment with MYLK2, 0%; in the experiment on MYLK4, 1%; with MYLK, 16%; in the experiment with MYO3A it was 0%. Further, the “%Inh” value is 0% in the experiment on MYO3B; 9% in the experiment with NDR1; 10% in the experiment with NDR2; 9% in the experiment on NEK10; 5% in the experiment with NEK11; 0% in the experiment with NEK1. For the same compound, the “%Inh” value with NEK2 is 0%; with NEK3, 4%.

As to `O=C(Nc1n[nH]c2nc(-c3ccccc3)c(Cl)cc12)C1CC1` [SB-734909], the “%Inh” value turned out to be 6% in the experiment on MRCKB; 0% with MST1R; 12% with MST1; 50% with MST2; 0% in the experiment with MST3; 37% with MST4. In addition, the “%Inh” value in the experiment with MTOR is on record as 19%; with MUSK, 19%; in the experiment with MYLK2 it was 93.2%; with MYLK4 it was 33%; in the experiment on MYLK, 37%; with MYO3A, 0%. The “%Inh” value in the experiment with MYO3B amounted to 12%; in the experiment on NDR1, 8%; in the experiment on NDR2 it was 0%; in the experiment with NEK10, 0%; in the experiment on NEK11 it was 11%; with NEK1, 0%. For the same compound, the “%Inh” value in the experiment with NEK2 was found to be 0%; in the experiment on NEK3, 33%.

For `CCCNC(=O)Nc1ccc(Oc2ncnc3ccn(C)c23)cc1`, the “%Inh” value in the experiment with MRCKB is 0%; with MST1R, 12%; in the experiment with MST1, 0%; in the experiment on MST2 it was 0%; in the experiment on MST3, 4%; in the experiment with MST4, 0%. Also, the “%Inh” value in the experiment on MTOR was 8%; with MUSK, 0%; in the experiment on MYLK2 it was 11%; in the experiment with MYLK4, 21%; with MYLK it was 0%; in the experiment on MYO3A, 0%. Moreover, the “%Inh” value in the experiment on MYO3B is 40%; in the experiment with NDR1, 3%; with NDR2 it was 0%; in the experiment on NEK10, 0%; in the experiment with NEK11, 0%; in the experiment on NEK1, 0%. In addition, the “%Inh” value in the experiment with NEK2 was 0%; in the experiment on NEK3, 33%.

As for `Cc1cc(Nc2nc(-c3cccc(C)n3)nc3ccccc23)ccn1` [GW872411], the “%Inh” value with MRCKB, in the experiment on MST1R, in the experiment on MST1, in the experiment with MST2, in the experiment on MST3 and with MST4 was 0% throughout. Also, the “%Inh” value was 73% in the experiment with MTOR; 9% in the experiment with MUSK; 0% with MYLK2; 26% in the experiment with MYLK4; 0% in the experiment on MYLK; 0% in the experiment with MYO3A. For the same compound, the “%Inh” value is given as 0% in the experiment with MYO3B; 31% in the experiment with NDR1; 22% in the experiment with NDR2; 6% with NEK10; 0% in the experiment with NEK11; 0% in the experiment on NEK1. Also, the “%Inh” value in the experiment on NEK2 is reported as 0%; in the experiment with NEK3 it was 14%.

Turning to `COc1cc2ncn(-c3cc(OCc4ccc(S(C)(=O)=O)cc4)c(C(N)=O)s3)c2cc1OC` [GW869979], the “%Inh” value with MRCKB turned out to be 0%; with MST1R it was 0%; in the experiment with MST1, 0%; in the experiment on MST2, 44%; in the experiment with MST3, 7%; in the experiment on MST4, 14%. For the same compound, the “%Inh” value in the experiment on MTOR was found to be 6%; in the experiment with MUSK, 0%; with MYLK2 it was 0%; in the experiment on MYLK4, 8%; in the experiment with MYLK, 46%; in the experiment with MYO3A, 0%. For the same compound, the “%Inh” value in the experiment with MYO3B is recorded as 0%; with NDR1, 25%; with NDR2 it was 4%; in the experiment on NEK10, 29%; in the experiment with NEK11, 14%; in the experiment on NEK1 it was 0%. In addition, the results for the “%Inh” value in the experiment with NEK2 and in the experiment with NEK3 were 0% and 14%, respectively.

With `OCCCNc1nccc(-c2c(-c3cccc(C(F)(F)F)c3)nn3cc(C(F)(F)F)ccc23)n1` [GW630813], the “%Inh” value in the experiment with MRCKB came to 0%; with MST1R, 17%; with MST1, 9%; in the experiment on MST2, 0%; in the experiment with MST3, 25%; in the experiment on MST4, 0%. The “%Inh” value with MTOR turned out to be 1%; in the experiment on MUSK, 0%; in the experiment on MYLK2 it was 0%; in the experiment with MYLK4, 0%; with MYLK it was 10%; with MYO3A, 43%. The “%Inh” value stood at 0% with MYO3B; 9% with NDR1; 18% with NDR2; 0% in the experiment on NEK10; 5% with NEK11; 0% in the experiment on NEK1. In addition, the “%Inh” value in the experiment on NEK2 and in the experiment on NEK3 was 0% throughout.
